Measurements from PubChem BioAssay AID1159580 (chemical genetic matrix, 2015).
Values joined by “and” are separate entries in the source; they are usually repeats but may differ in a detail not shown here. Equal entries are not always repeated. Among all 5,500 compounds or so, about 2,000 (36%) were called active. Another 18% or so got no clear call; they are omitted. No stated cut-off is given here; in the data, active means normalized growth mostly below about 0.91 (no sharp cut-off); inconclusive means no clear call, values can overlap the other calls; inactive means mostly above about 0.92. The list shows a part of the results.

Assay: chemical genetic growth profiling, strain panel (AID 1159580);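 further: tested at 20 µM; growth read once vehicle control cultures reached saturation at 30 °C; 1 = growth at the plate median or of vehicle wells; lower values mean less growth of the strain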
Details: S. cerevisiae deletion strains, growth OD

Measured: normalized growth

C[C@](N)(Cc1ccc(O)c(O)c1)C(=O)O
inactive: locus YAL013W, strain DEP1, hits give low values 0.962 | locus YAL021C, strain ccr4, hits give low values 0.999 | locus YAL026C, strain drs2, hits give low values 0.968 | locus YAL030W, strain snc1, hits give low values 0.967 | locus YBL061C, strain skt5, hits give low values 0.971 | locus YBR009C, strain hhf1, hits give low values 0.964 | locus YBR021W, strain FUR4, hits give low values 1.03 | locus YBR023C, strain chs3, hits give low values 0.957 | locus YBR171W, strain sec66, hits give low values 0.951 | locus YBR229C, strain ROT2, hits give low values 0.951 | locus YBR231C, strain swc5, hits give low values 0.974 | locus YBR279W, strain paf1, hits give low values 0.96 | locus YCL011C, strain gbp2, hits give low values 0.912 | locus YCL016C, strain dcc1, hits give low values 0.92 | locus YCL029C, strain bik1, hits give low values 0.995 | locus YCL061C, strain MRC1, hits give low values 0.966 | locus YCL069W, strain vba3, hits give low values 0.982 | locus YCR088W, strain abp1, hits give low values 0.991 | locus YDL005C, strain med2, hits give low values 0.991 | locus YDL035C, strain GPR1, hits give low values 0.91 | locus YDL040C, strain nat1, hits give low values 0.989 | locus YDL074C, strain BRE1, hits give low values 1.01 | locus YDL101C, strain DUN1, hits give low values 0.987 | locus YDL134C, strain PPH21, hits give low values 0.974 | locus YDL185W, strain tfp1, hits give low values 0.988 | locus YDL192W, strain arf1, hits give low values 0.974 | locus YDR001C, strain nth1, hits give low values 0.971 | locus YDR069C, strain doa4, hits give low values 0.936 | locus YDR101C, strain arx1, hits give low values 1.01 | locus YDR137W, strain rgp1, hits give low values 0.945 | locus YDR150W, strain NUM1, hits give low values 0.943 | locus YDR159W, strain sac3, hits give low values 1 | locus YDR162C, strain NBP2, hits give low values 0.911 | locus YDR195W, strain ref2 0.984 | locus YDR297W, strain sur2, hits give low values 0.963 | locus YDR318W, strain mcm21, hits give low values 0.993 | locus YDR334W, strain swr1, hits give low values 0.92 | locus YDR335W, strain msn5, hits give low values 0.961 | locus YDR388W, hits give low values 1.01 | locus YDR392W, strain spt3, hits give low values 0.886 | locus YDR502C, strain sam2, hits give low values 1 | locus YEL003W, strain gim4, hits give low values 0.992 | locus YEL037C, strain rad23, hits give low values 0.977 | locus YEL061C, strain CIN8 (second series), hits give low values 0.977 | locus YEL061C, strain CIN8, hits give low values 0.978 | locus YER015W, strain faa2, hits give low values 0.965 | locus YER016W, strain bim1, hits give low values 0.987 | locus YER110C, hits give low values 0.971 | locus YER111C, strain swi4, hits give low values 0.995 | locus YER155C, strain BEM2 (second series), hits give low values 0.986 | locus YER155C, strain BEM2, hits give low values 1.02 | locus YER167W, strain BCK2, hits give low values 0.961 | locus YFR010W, strain ubp6, hits give low values 0.939 | locus YGL078C, strain dbp3, hits give low values 0.984 | locus YGL086W, strain mad1, hits give low values 0.958 | locus YGL167C, strain pmr1, hits give low values 0.954 | locus YGL173C, strain kem1, hits give low values 0.941 | locus YGL227W, strain vid30, hits give low values 0.979 | locus YGL240W, strain doc1, hits give low values 0.998 | locus YGL248W, strain PDE1, hits give low values 0.958 | locus YGL253W, strain hxk2, hits give low values 0.981 | locus YGR078C, strain PAC10, hits give low values 0.907 | locus YGR135W, strain pre9, hits give low values 0.973 | locus YGR229C, strain SMI1, hits give low values 0.917 | locus YGR252W, strain gcn5, hits give low values 0.908 | locus YHR013C, strain ard1, hits give low values 0.894 | locus YHR027C, strain rpn1, hits give low values 0.95 | locus YHR030C, strain SLT2, hits give low values 0.981 and 1.04 | locus YHR079C, strain IRE1 (second series), hits give low values 1 | locus YHR079C, strain IRE1, hits give low values 1.05 | locus YHR094C, strain hxt1, hits give low values 0.999 | locus YHR129C, strain ARP1, hits give low values 0.985 | locus YHR142W, strain chs7, hits give low values 0.913 | locus YHR200W, strain rpn10, hits give low values 0.981 | locus YIL066C, strain RNR3, hits give low values 0.882 | locus YIL073C, strain SPO22, hits give low values 0.793 | locus YIL125W, strain kgd1, hits give low values 0.99 | locus YIR030C, strain dcg1, hits give low values 0.987 | locus YJL092W, strain hpr5, hits give low values 0.966 | locus YJL095W, strain BCK1 (second series), hits give low values 0.965 | locus YJL095W, strain BCK1, hits give low values 1.02 | locus YJL115W, strain asf1, hits give low values 0.953 | locus YJL129C, strain trk1, hits give low values 0.973 | locus YJL134W, strain LCB3, hits give low values 0.976 | locus YJL154C, strain vps35, hits give low values 0.974 | locus YJL164C, strain tpk1, hits give low values 0.979 | locus YJL166W, strain qcr8, hits give low values 0.927 | locus YJL168C, strain set2, hits give low values 0.995 | locus YJL187C, strain SWE1 (second series), hits give low values 0.985 | locus YJL187C, strain SWE1, hits give low values 0.978 | locus YJR043C, strain POL32, hits give low values 0.967 | locus YJR066W, strain TOR1, hits give low values 0.99
